# Experimental data published in PubChem BioAssay (EPA / NIEHS).
# Calls of active or inactive are those of the source. How the source made its calls: active means hit-call score of the fitted dose curve at least 0.9, where 1 is the maximum; inactive means score below 0.9.
# Test: CCTE_Padilla_ZF_Score.Edema: CCTE's 144 Hour Post-fertilization zebrafish Assay Score for Edema Malformation, Padilla Lab (AID 2284406)
# Description: CCTE_Padilla_ZF_Phenotype_Score is a whole embryo, multiplexed assay using zebrafish ova exposed for 144 hours post fertilization on a 96-well plate.CCTE_Padilla_ZF_Score.Edema is one of one assay component(s) measured or calculated from the CCTE_Padilla_ZF_Phenotype_Score assay. It is designed to make measurements of zebrafish development as detected with brightfield microscopy of developing zebrafish embryos.Data from the assay component CCTE_Padilla_ZF_Score.Edema was analyzed into 1 assay endpoints. This assay endpoint, CCTE_Padilla_ZF_Score.Edema, was analyzed in the positive analysis fitting direction relative to DMSO as the negative control and baseline of activity. Using a type of viability reporter, gain-of-signal activity can be used to understand changes in developmentals as they relate to the whole embryo. To generalize the intended target to other relatable targets, this assay endpoint is annotated to the zebrafish development intended target family, where the subfamily is embryonic edema.
# Zebrafish husbandry: Wild type adult zebrafish (Danio rerio; undefined outbred stock obtained from Aquatic Research Organisms, Hampton, NH, 03842) were housed in an AAALAC-approved animal facility at 28C with a 14:10 h light: dark cycle (lights on at 08:30 h). Adult fish (2-3 females per male; density = 15-20 adults per tank) were kept in one of several 9-liter (L) flow-through colony tanks (Aquaneering Inc., San Diego, CA). All adults in a colony tank were placed in a 2 L (static) breeding tank (Aquatic Habitats, Apopka, FL) one hour prior to light onset. Typically, adults from two to three colony tanks were mated on the same day. Two hours after light onset the adults were returned to the colony tank. All embryos were gathered from each breeder tank, pooled, and placed in a 28C water bath for 2 h, followed by two washes with 0.06% bleach (v/v) in 10% Hanks' Balanced Salt Solution (13.7 mM NaCl 0.54 mM KCl, 25 uM Na2HPO4, 130 uM CaCl2 100 um MgSO4 and 420 um NaHCO3,), hereafter referred to as Hanks' solution, for 5 min in order to remove any residual bacteria or fungi. Immediately following washing, the embryos were examined, and healthy embryos were separated from dead or unfertilized eggs and moved into fresh Hanks'. Chemical exposures: Zebrafish embryos were exposed in 96-well plates. Between 6- and 8-hours post fertilization (hpf), healthy embryos (with chorions) were transferred, one embryo per well, into 96 well (0.5 mL) microtiter plates (Cell Culture-Treated, Flat-Bottom Microplate 96 well [Corning Costar, Kennebunk, ME; Cat 09-761-145]) filled with 200 uL of Hanks' solution. A random number generator was used to assign the order in which the rows of embryos were plated in 96 well plates each week. After plating, the embryos were dosed with 0.8 uL of the chemical dosing solution then immediately sealed with AlumaSeal II (Excel Scientific Inc, Victorville, CA) to prevent volatilization of the chemicals, and then placed in a leakproof secondary container. These containers were placed in an incubator maintained on a 14:10 h light: dark cycle at 26C for rearing. On 5 dpf, live larvae were gently moved out of the plate with test chemicals and into a new 96 well mesh plate (Millipore Corp., Bedford, MA) with just the Hanks' solution. Once within the mesh well plate, the animals were rinsed with 400 uL of fresh Hanks' three times, and then the plates were covered with a non-adhesive material (Microseal A, BioRad, Hercules, CA), plate lid added, and then plate sides wrapped in Parafilm (PM992, Bermis Company, Neenah, WI), and returned to the incubator. This rinse on 5 dpf was conducted to lessen the possible exposure of the human assessors to the chemicals during detailed examination of each larva at 6 dpf.Larval assessments: On 6 dpf between 8 and 10 AM, two individual assessors, blinded to the chemical treatments, independently examined each larva for mortality, hatching status, and malformations using an Olympus SZH10 stereo microscope. […]
SMILES,AC50,outcome
O=C(Cl)C(F)(F)C(F)(F)C(F)(F)C(F)(F)C(F)(F)C(F)(F)F,76.8 µM (active),–
OC(O)C(F)(F)C(F)(F)F,–,inactive
O=C(F)C1(F)C(F)(F)C(F)(F)C(F)(F)C(F)(F)C1(F)F,–,inactive
OCC(O)CC(F)(F)C(F)(F)C(F)(F)C(F)(F)F (stereo not given),–,inactive
OCC(O)CC(F)(F)C(F)(F)C(F)(F)C(F)(F)C(F)(F)C(F)(F)C(F)(F)C(F)(F)F (stereo not given),9.75 µM (active),–
CN(C(=O)C(F)(F)C(F)(F)C(F)(F)F)[Si](C)(C)C,–,inactive
OCCCCC(F)(F)C(F)(F)C(F)(F)C(F)(F)F,29.2 µM (active),–
CCOC(=O)CC(=O)C(F)(F)C(F)(F)F,–,inactive
C=CC(=O)OCC(F)(F)C(F)(F)C(F)(F)COC(=O)C=C,–,inactive
C[Si](Cl)(Cl)CCC(F)(F)C(F)(F)C(F)(F)C(F)(F)C(F)(F)C(F)(F)F,–,inactive
NC(=O)C(F)(F)C(F)(F)C(F)(F)C(F)F,–,inactive
NC(O)(C(F)(F)F)C(F)(F)F,–,inactive
O=C(O)C(F)(F)OC(F)(F)C(F)(F)OC(F)(F)C(F)(F)OC(F)(F)F,–,inactive
C=CC(=O)OCCC(F)(F)C(F)(F)C(F)(F)C(F)(F)F,–,inactive
NC(=O)C(F)(F)C(F)(F)C(F)(F)C(F)(F)C(F)(F)C(F)(F)C(F)(F)F,–,inactive
NC(=O)C(F)(F)C(F)(F)C(F)(F)C(F)(F)C(N)=O,–,inactive
NCC(F)(F)C(F)(F)C(F)(F)C(F)(F)C(F)(F)C(F)(F)F,75.3 µM (active),–
CCN(CCO)S(=O)(=O)C(F)(F)C(F)(F)C(F)(F)C(F)(F)C(F)(F)C(F)(F)C(F)(F)C(F)(F)F,–,inactive
O=S(=O)(OCC(F)(F)F)C(F)(F)C(F)(F)C(F)(F)C(F)(F)F,34.1 µM (active),–
O=C(O)CCC(F)(F)C(F)(F)C(F)(F)F,–,inactive

SMILES,AC50,outcome
C=CC(=O)OCC(F)(F)C(F)(F)C(F)(F)C(F)(F)C(F)(F)C(F)(F)C(F)(F)C(F)F,–,inactive
OCCCC(F)(F)C(F)(F)C(F)(F)C(F)(F)C(F)(F)C(F)(F)C(F)(F)C(F)(F)F,–,inactive
C=C(C)C(=O)OCC(F)(F)C(F)(F)C(F)(F)C(F)F,–,inactive
O=C(O)C(F)(F)C(F)(F)C(F)(F)OC(F)(F)F,–,inactive
CO[Si](C)(CCC(F)(F)C(F)(F)C(F)(F)C(F)(F)C(F)(F)C(F)(F)F)OC,–,inactive
OCC(F)(F)C(F)(F)C(F)(F)C(F)(F)C(F)(F)C(F)(F)C(F)(F)C(F)(F)CO,–,inactive
NCC(F)(F)C(F)(F)C(F)(F)C(F)(F)C(F)(F)C(F)(F)C(F)(F)C(F)(F)F,–,inactive
O=C(Cl)C(F)(F)C(F)(F)C(F)(F)C(F)(F)C(F)(F)C(F)(F)C(F)(F)F,86.8 µM (active),–
NS(=O)(=O)C(F)(F)C(F)(F)C(F)(F)C(F)(F)C(F)(F)C(F)(F)F,2.27 µM (active),–
O=C(O)C(F)(F)C(F)(F)C(F)(F)C(=O)O,–,inactive
O=S(=O)(O)CCC(F)(F)C(F)(F)C(F)(F)C(F)(F)F,–,inactive
FC(F)(F)C(F)(F)C(F)(F)C(F)(F)C(F)(F)C(F)(F)C(F)(F)CCI,–,inactive
OCC(F)(F)C(F)(F)C(F)(F)CO,–,inactive
O=C(O)CCC(F)(F)C(F)(F)C(F)(F)C(F)(F)C(F)(F)C(F)(F)C(F)(F)F,–,inactive
OCC(F)(F)C(F)(F)C(F)(F)C(F)(F)C(F)(F)C(F)(F)CO,62.9 µM (active),–
O=C(O)C(F)(F)C(F)(F)C(F)(F)OC(F)(C(F)(F)F)C(F)(F)F,–,inactive
COC(F)(C(F)F)C(F)(F)F (stereo not given),–,inactive
O=S(=O)(O)CCC(F)(F)C(F)(F)C(F)(F)C(F)(F)C(F)(F)C(F)(F)C(F)(F)C(F)(F)F,–,inactive
O=S(=O)(Cl)C(F)(F)C(F)(F)C(F)(F)C(F)(F)C(F)(F)C(F)(F)C(F)(F)C(F)(F)F,33.5 µM (active),–
CNS(=O)(=O)C(F)(F)C(F)(F)C(F)(F)C(F)(F)C(F)(F)C(F)(F)C(F)(F)C(F)(F)F,20.7 µM (active),–
